Screening data (PubChem BioAssay)
MsrA act = bovine methionine sulfoxide reductase A activation; AID 602163; 0.3% of 360,000 active; purified bovine MsrA, absorbance read-out; activation, % at 10.6 µM; in the data active means activation above about 7.5%
sPLA2-III inh = Blocks human group III sPLA2 activity; 0.56% of 370,000 active; Q9NZ20; inhibition, % at 12.2 µM; QFRET BODIPY PC-A2 liposome hydrolysis, fluorescence;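 active means inhibition above mean plus 3 SD of compounds lying within the high and low control bounds, cut at about 19% in these data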
Target sequence (Q9NZ20 whole entry, looked up): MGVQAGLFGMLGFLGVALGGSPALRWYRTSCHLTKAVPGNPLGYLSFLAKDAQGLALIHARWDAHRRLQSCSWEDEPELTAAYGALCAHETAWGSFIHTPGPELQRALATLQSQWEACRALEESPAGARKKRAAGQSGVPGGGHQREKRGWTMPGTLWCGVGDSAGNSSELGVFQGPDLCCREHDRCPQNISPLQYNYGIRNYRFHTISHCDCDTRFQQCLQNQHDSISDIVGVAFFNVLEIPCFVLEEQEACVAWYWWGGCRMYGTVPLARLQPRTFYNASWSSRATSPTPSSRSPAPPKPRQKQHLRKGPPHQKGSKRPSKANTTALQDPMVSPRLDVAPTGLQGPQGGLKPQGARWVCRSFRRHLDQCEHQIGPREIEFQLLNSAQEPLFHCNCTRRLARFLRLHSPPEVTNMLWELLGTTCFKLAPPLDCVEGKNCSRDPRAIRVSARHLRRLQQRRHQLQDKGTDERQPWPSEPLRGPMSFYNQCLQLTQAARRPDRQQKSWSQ
MsrA inhibitor = inhibits bovine methionine sulfoxide reductase A; purified bovine MsrA, absorbance read-out; inhibition, % at 15.5 µM; 0.75% of 360,000 active; in the data active means inhibition above about 4.5%
rCAG binder = binds r(CAG) RNA repeats; r(CAG) RNA repeat, TO-PRO-1 dye displacement fluorescence; inhibition, % at 3 µM; 1.3% of 370,000 active;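 active means inhibition above the plate cutoff, the mean of all test compounds on that plate plus 3 SD, cut at about 35% in these data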;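 further: higher means more dye released from RNA so lower well fluorescence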
sPLA2 confirm = human GIII-sPLA2 inhibition, confirmation. shares compounds with sPLA2-III inh. recombinant hGIII-sPLA2, BODIPY PC-A2 QFRET fluorescence. inhibition, % at 12.2 µM. 34% of 2,000 active. AID 743280;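 active means mean inhibition across triplicates above the hit cutoff set in the earlier primary screen, cut at about 19% in these data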
535nm interf = 535nm fluorescence interference, HGIII-sPLA2 counter-screen | BODIPY FL product fluorescence interference, QFRET | inhibition, % at 12.2 µM | shares compounds with sPLA2-III inh | 8.5% of 2,000 active;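 active means average inhibition above the solvent-only control mean plus 3 SD, cut at about 6% in these data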
535nm interf DR = counter-screen for HGIII-sPLA2 inhibitors: 535nm fluorescence interference, dose response | 240 tested, under 10 active | AID 743455 | IC50, µM | BODIPY FL product fluorescence interference, cell-free | shares compounds with sPLA2-III inh;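 active means IC50 at or below 10 µM; inactive means IC50 above 10 µM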
Large screens that a line does not name were inactive (follow-up assays come after a bar, where shown). Hits are enriched below; roughly 2.8% of the tested compounds scored in any of these assays.

Oc1ccccc1/C=N/Nc1nccnc1Cl	sPLA2-III inh 24 | sPLA2 confirm inactive | 535nm interf 8.6
CC(C)Oc1ccc(C(=O)Nc2ccc(N(C)C)cc2)cc1	sPLA2-III inh 19 | sPLA2 confirm inactive | 535nm interf inactive
O=C(NC1CC1)C1CCN(c2ncccn2)CC1	none
O=C(NC1CCCCC1)c1nc(-c2c(F)cccc2F)oc1-c1ccccc1	none (no result: MsrA act)
COc1ccc(OC)c2sc(NNC(=O)C3COc4ccccc4O3)nc12 (stereo not drawn)	sPLA2-III inh 21 | sPLA2 confirm inactive | 535nm interf inactive
COc1ccc(CCNC(=O)c2cnn3c(C(F)F)cc(C)nc23)cc1OC	sPLA2-III inh 20 | sPLA2 confirm inactive | 535nm interf inactive
COC(=O)[C@]12C[C@H](CC(=O)N3CCC(c4ccccc4)CC3)C(=O)N(Cc3ccc4c(c3)OCO4)C1=C[C@H](C(C)C)O[C@@H]2C1CC1	none (no result: MsrA act, MsrA inhibitor)
COc1ccc(-c2nc(C(=O)NCCCN3CCOCC3)cc3c2[nH]c2ccccc23)cc1OC	none
COCCNC(=O)C1=NOC(Cn2cc(C#N)c(=O)n(C)c2=O)C1 (stereo not drawn)	none
O=C(OCc1nc2ccccc2s1)c1cc2ccccc2oc1=O	sPLA2-III inh 22 (no result: MsrA act) | sPLA2 confirm inactive | 535nm interf inactive
COc1cc(C)ccc1Oc1nc(-c2ccccc2O)nc2ccccc12	none
COc1ccc(C(=O)NCc2cc(C)nc3ccccc23)cc1OC	none
Cc1noc(NS(=O)(=O)c2ccc(NC(=O)c3cc(F)c(F)c(F)c3F)cc2)c1C	none
CCCCC[C@@H](C)N1C[C@H](COCc2ccccc2)Oc2cc(N3CCC[C@@H]3COC)ccc2S1(=O)=O	none
COC(=O)C1CC(=O)c2sccc2C1 (stereo not drawn)	sPLA2-III inh 20 | sPLA2 confirm inactive | 535nm interf inactive
Oc1c(CN2CCCCC2)ccc2cccnc12	sPLA2-III inh 21 | sPLA2 confirm inactive | 535nm interf inactive
COc1ccc(NC(=S)c2ccc(N(C)C)cc2)cc1	sPLA2-III inh 20 | sPLA2 confirm inactive | 535nm interf inactive
O=C(NC1CCCC1)c1cc(-c2ccc(Cl)cc2)on1	sPLA2-III inh 19.4 | sPLA2 confirm inactive | 535nm interf inactive
COc1ccccc1NC(=O)c1cc(S(=O)(=O)N2CCCCCC2)ccc1F	none
Cc1ccc(Cn2c([N+](=O)[O-])cnc2C)cc1	sPLA2-III inh 22 | sPLA2 confirm inactive | 535nm interf inactive
CCc1cc2c(=O)c(-c3nc(C)cs3)c(CCCC(=O)O)oc2cc1O	none
O=C(CNc1ccc2ccccc2c1)N/N=C/c1ccncc1	sPLA2-III inh 20 | sPLA2 confirm inactive | 535nm interf inactive
COc1ccc(C)cc1NC(=O)CSc1nc2scc(C)c2c(=O)[nH]1	none
NC(=S)N/N=C/c1c(O)ccc2ccccc12	sPLA2-III inh 35 | sPLA2 confirm 21 | 535nm interf inactive
CCOc1ccc(OCCCC(=O)ON=C(N)c2ccccc2Cl)cc1	none
CCN(CC)c1ccc(NC(=O)C2=CC=CN3CCS(=O)(=O)N=C23)cc1	sPLA2-III inh 21 | sPLA2 confirm inactive | 535nm interf inactive
O=C1c2ccncc2C(=O)N1CNc1ccc(Cl)cc1	none
CCCCOC(=O)CCN1C(=O)/C(=C2\SC(=S)N(CCC(=O)OCCCC)C2=O)SC1=S	sPLA2-III inh 22 | sPLA2 confirm inactive | 535nm interf inactive
CC(=O)Nc1ccc(NC(C)=C(C#N)C#N)cc1	sPLA2-III inh 19.7 | sPLA2 confirm inactive | 535nm interf inactive
Cn1ccc2c(N3CCCCCCC3)cc3c(c21)C1CCC3O1 (stereo not drawn)	sPLA2-III inh 19.5 | sPLA2 confirm 31.9 | 535nm interf inactive | 535nm interf DR inactive
C=CCc1cc(C=O)cc(OCC)c1OCc1ccc(Cl)cc1	none
Clc1ccc2c(c1)Nc1ccccc1CC2	sPLA2-III inh 21.5 | sPLA2 confirm inactive | 535nm interf 8.2
CC(=O)Nc1ccc(NC(=O)c2cc(-c3ccc(C)c(C)c3O)n[nH]2)cc1	none
O=C(O)CSc1nnc(-c2cccc(S(=O)(=O)N3CCCCC3)c2)o1	none
CC12CCCC[C@@H]1CCC1C2CCC2(C)C1CC[C@@]2(O)CNCCO (stereo partly drawn)	sPLA2-III inh 25 | sPLA2 confirm inactive | 535nm interf inactive
